Measurements as given in PubChem BioAssay AID686979 (National Center for Advancing Translational Sciences (NCATS), 2013).
The campaign covered roughly 420,000 compounds. About 50,000 (12%) were called active. About 26% were inconclusive and are not listed. The call rests on the fitted dose curve; in most records, active means well fitted inhibition curve with a large enough effect; inconclusive means small, poorly fitted or top-dose-only effect; inactive means flat fitted curve, though single readings scatter. The entries come from a sample that favours actives as a whole.

Assay: qHTS for Inhibitors of human tyrosyl-DNA phosphodiesterase 1 (TDP1): qHTS in cells in presence of CPT; further: nearly all actives have a fitted effect of over 55% in size
Settings: chicken DT40 Tdp1-/-;hTDP1 cells + 20 nM CPT, ATP luminescence, 48 h; series mostly up to 46.2 µM; activity change, negative = growth inhibition: at the top concentration
Outline: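 Chicken DT40 Tdp1-/- cells complemented with human TDP1, 400 cells/well, exposed to compounds plus 20 nM camptothecin for at least 48 h at 37 C; viability read as ATP content by CellTiter-Glo luminescence.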
On the % scale 0 is the no-effect control and ±100 the full control effect; potency means the concentration at half of the fitted maximal effect.

Compound	activity change, negative = growth inhibition	Potency
Cc1cccc(N2CCN(S(=O)(=O)c3ccc(-c4cc(C)no4)s3)CC2C)c1 (configuration not stated)	5.36% (inactive)	
Cn1nccc1C(=O)NC1CCCc2c1cnn2-c1ccc(F)cc1F (configuration not stated)		1.46 µM (active)
FC(F)(F)c1cccc(Cc2noc(CN3CCC(N4CCCCC4)CC3)n2)c1	-18.7% (inactive)	
Cc1c(C)n(Cc2ccc(Cl)cc2)c2ccc(C(=O)N3CCN(c4ccccc4F)CC3)cc12		18.4 µM (active)
COc1cc(C(=O)Nc2cc(C(F)(F)F)ccc2N2CCOCC2)ccc1O	-4.87% (inactive)	
Cc1cccc(N(C(=O)Cn2nnc(-c3ccc(C)o3)n2)C(C(=O)NC2CCCC2)c2ccncc2)c1 (configuration not stated)	-14.6% (inactive)	
CCOC(=O)N1CCN(Cc2nnc(-c3ccccc3Cl)o2)CC1	-24.8% (inactive)	
CC(C)CC(CCc1ccccc1)OS(N)(=O)=O (configuration not stated)	-10.9% (inactive)	
Cc1ccc(NC(=O)c2ccc(CSc3ncnc4nc[nH]c34)cc2)c(C)c1		23.1 µM (active)
CCOC(=O)N1CCN(C(=S)Nc2ccc(C)cc2C)CC1	-11.4% (inactive)	
O=S(=O)(Nc1cccc(-c2ccc(N3CCOCC3)nn2)c1)c1ccc(Cl)c(Cl)c1	-3.47% (inactive)	
CC(=O)c1cc(C#N)c(N2CC(C)OC(C)C2)nc1C (configuration not stated)	10.4% (inactive)	
CCN(CC)CCCSc1nc2ccccc2s1	18.1% (inactive)	
Cn1c(SCC(=O)N/N=C/c2ccc(O)c(O)c2)nc2ccccc21	-81.7% (inactive)	
O=C1O/C(=C\c2ccc(O)cc2)C(O)=C1c1ccc(O)cc1	-3.86% (inactive)	
Cc1cc(-c2ccc(C)c(S(=O)(=O)NC(C)Cc3ccco3)c2)on1 (configuration not stated)	-22.6% (inactive)	
CCOC(=O)CCCN1CC(O)=C(c2nc3ccccc3s2)C1=N	-18.1% (inactive)	
Cc1cnc(C(=O)N2CCCC(N3CCN(c4ccccc4F)CC3)C2)cn1 (configuration not stated)	-22.6% (inactive)	
CCCC(c1nnnn1C(C)(C)C)N1CCN(Cc2ccccc2)CC1 (configuration not stated)	-9.45% (inactive)	
N/C(=N\OC(=O)Nc1ccccc1)c1ccno1	-0.882% (inactive)	
COC(=O)C(C)Sc1nc2c(c(=O)n(C)c(=O)n2C)n1Cc1cccc(C)c1 (configuration not stated)	-18.2% (inactive)	
Cn1cnc(S(=O)(=O)N2C[C@@H](O)COC[C@@H]3O[C@H](CC(=O)NC4CCC4)CC[C@H]32)c1	1.21% (inactive)	
COc1ccc(-c2ccc3[nH]c4c(c3c2)CCN2C[C@H]3[C@H](C)ON(C)[C@H]3C[C@@H]42)cc1		20.6 µM (active)
Cc1ccc(C(=O)O/N=C(\N)c2ccccn2)cc1Cl	4.5% (inactive)	
O=C(NNC(=O)c1ccc(Cl)nc1)c1ccc(Br)cc1	10.8% (inactive)	

Compound	activity change, negative = growth inhibition	Potency
CCN1CCCC1CNC(=O)c1cc2cc(OC)c(OC)cc2[nH]1 (configuration not stated)	-12.6% (inactive)	
CC(C)(C)NC(=O)NC(=O)CN1CCC(Cc2ccccc2)CC1	-23.6% (inactive)	
Cc1cc2c(cc1C)N(Cc1ccccc1)C1=NCCCN12		13 µM (active)
CCc1ccccc1NC(=O)NCCN1CCCCC1	-12.2% (inactive)	
CCN(CC)CCCNC(=S)N(CCO)Cc1cc2cc3c(cc2[nH]c1=O)OCO3	-8.99% (inactive)	
COc1cccc(N2CC(C(=O)Nc3c(C)cccc3C)CC2=O)c1 (configuration not stated)	3.32% (inactive)	
CC1CN(C(=O)COC(=O)c2cccc(NS(=O)(=O)c3ccccc3)c2)CC(C)O1 (configuration not stated)	-2.2% (inactive)	
COC(=O)c1cc(-c2cccs2)nc2ccccc12	1.15% (inactive)	
CCOC(=O)c1cnc(SC)nc1Sc1ccc(Cl)cc1Cl	-26.7% (inactive)	
O=C(/C=C/c1ccc(F)cc1)Nc1cccc(S(=O)(=O)Nc2cccc(C(F)(F)F)c2)c1		14.6 µM (active)
CN(C)/N=C/c1cn(-c2ccccc2)nc1-c1cccnc1	-32.9% (inactive)	
CC1=C(C)CC(C(=O)NC(C)CCc2ccccc2)C(C(=O)O)C1 (configuration not stated)	16.8% (inactive)	
N#Cc1ccc(S(=O)(=O)NCC(=O)OCC(=O)NCCc2ccccc2)cc1	7.05% (inactive)	
COc1ccc(NC(=O)C2CCCN(S(=O)(=O)c3c(C)[nH]c(=O)[nH]c3=O)C2)c(OC)c1 (configuration not stated)	20.1% (inactive)	
CCOc1ccc(-c2n[nH]c(C)c2-c2ccccn2)c(O)c1	-18.7% (inactive)	
COc1ccccc1NC(=O)C1=C(C)Nc2ncnn2C1c1ccc(C)o1 (configuration not stated)	0.297% (inactive)	
CC1=NNC(=O)C1CC(=O)N/N=C/c1ccncc1 (configuration not stated)	1.34% (inactive)	
CCOc1ccc(C2C(C(=O)Nc3ccc(Cl)cc3)=C(C)Nc3nc(C(F)(F)F)nn32)cc1 (configuration not stated)		13 µM (active)
O=C(Oc1ccc(Br)cc1)c1cccnc1	22.8% (inactive)	
COc1ccc(/C=C2/CCCc3ccccc3C2=O)cc1		5.8 µM (active)
O=C(Nc1ccccc1C(F)(F)F)c1nc(S(=O)(=O)Cc2ccccc2F)ncc1Cl		0.562 µM (active)
OCCN1CCN(CCO)C1=S	5.79% (inactive)	
Cc1ccc(OCC(=O)Oc2ccccc2[N+](=O)[O-])cc1	9.02% (inactive)	
CC(NS(=O)(=O)c1ccccc1)c1n[nH]c(=S)n1-c1ccccc1 (configuration not stated)	2.51% (inactive)	
COC(=O)c1cn(-c2ccccc2)nc1-c1cccnc1	-18.1% (inactive)	

Compound	activity change, negative = growth inhibition	Potency
Cc1ccc2c(=O)c(C(=O)c3cccc(Cl)c3)cn(CC(=O)NCc3ccccc3)c2n1	-3.25% (inactive)	
COC(=O)c1ccc(/C=C2/C(=O)Oc3ccccc32)cc1	0.0303% (inactive)	
CC(=O)Nc1ccc(NC(=O)C2CCCN2S(=O)(=O)c2cccc(C(F)(F)F)c2)cc1 (configuration not stated)	-24.5% (inactive)	
CC(C)c1ccc(Cn2c(COc3ccccc3)nc3ccccc32)cc1		18.4 µM (active)
CC(=O)NN1C(=O)c2ccccc2NC1c1ccccc1 (configuration not stated)	-3.53% (inactive)	
CC(C)CNC(=O)C(=O)NCc1ccccc1	-5.58% (inactive)	
CC(=O)C[C@@H]1OC[C@H](C)N1S(=O)(=O)c1ccc(C)cc1	25.5% (inactive)	
Cc1ccc(-c2nc(CS(=O)(=O)CC(=O)NCc3ccc4c(c3)OCO4)c(C)o2)cc1	2.22% (inactive)	
COc1ccc(-c2c3c(=O)n(C)c(=O)n(C)c3cn2-c2cccc(OC)c2)cc1		29.1 µM (active)
COc1cc(OC)nc(NC(=O)CCl)n1		14.6 µM (active)
O=C(CN1CCCC1)N1CCN(c2ccccc2)CC1	-10.3% (inactive)	
COc1ccc(-c2[nH]c3c(c2-c2c(-n4cccc4)n(C)c(=O)n(C)c2=O)c(=O)n(C)c(=O)n3C)cc1	-19.5% (inactive)	
O=C(c1ccc2c(c1)OCO2)N1CCN(C(=O)c2ccco2)CC1	-1.13% (inactive)	
CCOc1ccc(CNC(=O)c2cc(=O)[nH]c3ccc(S(=O)(=O)N4CCCCC4)cc23)cc1	6.67% (inactive)	
O=C(CSc1nnc(Nc2ccccc2F)s1)NC1CCCC1	-19.6% (inactive)	
COc1ccccc1N1CCN(/N=C\C(Br)=C\c2ccccc2)CC1		8.2 µM (active)
Cc1cc(Nc2cccc(F)c2)n2ncnc2n1	5.51% (inactive)	
COc1ccccc1Nc1nnc(SC(C)C(=O)NC2CC2)s1 (configuration not stated)	-28.6% (inactive)	
CCCCOc1ccc(C(=O)NO)cc1		10 µM (active)
COc1cccc(NC(=O)C(C)Oc2ccccc2)c1 (configuration not stated)	-5.7% (inactive)	
CCOC(=O)CN1C(=O)C(=O)c2cc(C)ccc21		8.2 µM (active)
CCOC(=O)c1c(N)n(-c2cccc(C)c2C)c2nc3ccccc3nc12	3.51% (inactive)	
O=C(O)c1ccc(Cn2cnc3c(=S)nc[nH]c32)cc1	14.7% (inactive)	
Cc1cccc(-n2ncc(C(=O)N3CCN(c4ccc(Cl)cc4)CC3)c2C2CCN(C(=O)OC(C)(C)C)CC2)c1		14.6 µM (active)
COc1ccc(N2CCN(C(C)=C3C(=O)c4ccccc4C3=O)CC2)cc1	-17.9% (inactive)	

Compound	activity change, negative = growth inhibition	Potency
O=C(NCCN1CCOCC1)Nc1cccc(Cl)c1	7.86% (inactive)	
Cc1cc2c(cc3c(SCc4nc(-c5ccccc5)oc4C)nnc(C)n32)o1		16.4 µM (active)
C[C@H](NC(=O)c1nc[nH]c1C(=O)NCC(=O)OC(C)(C)C)c1ccccc1	19.7% (inactive)	
Nc1nnc(SCC(=O)NCC(=O)Nc2ccc(F)c(F)c2F)s1	-26.3% (inactive)	
O=C(COC(=O)c1ccccc1)c1ccc2c(c1)OCCO2	4.32% (inactive)	
COCCCNC(=O)Cn1cc(/C=C(\C#N)C(=O)N2CCN(c3ccccc3)CC2)c2ccccc21	3.39% (inactive)	
COCCNc1ncnc2ccc(-c3ccccc3CN(C)C)cc12	2.72% (inactive)	
CCC(=O)N1CCc2cc(S(=O)(=O)NC(Cc3ccccc3)C(=O)NCc3ccc(C)cc3)ccc21 (configuration not stated)	-22.3% (inactive)	
COC(=O)c1ccc2nc(-c3ccc(OC)c(OC)c3)c(Cc3ccccc3)n2c1		23.1 µM (active)
N#CCc1c(C#N)c(N)nc(N2CCCC2)c1C#N	15.6% (inactive)	
CCCN(Cc1cc2cccc(C)c2[nH]c1=O)S(C)(=O)=O	-2.17% (inactive)	
O=C(Nc1nc2ccc(F)cc2s1)c1nc(SCc2ccccc2F)ncc1Cl	-22.7% (inactive)	
COc1ccc(NC(=O)CN(C)C(=O)c2cc(C3CC3)nn2-c2ccccc2)cc1	-20.1% (inactive)	
COc1ccc(N2CCN(C(=O)[C@@H](NC(=O)c3cc(OC)cc(OC)c3)C(C)C)CC2)cc1		14.6 µM (active)
O=C(CN1C(=O)C2C3CCC(C3)C2C1=O)Oc1ccc2ccccc2c1 (configuration not stated)	1.24% (inactive)	
NCCCNC(=S)NCCCN(Cc1ccc(Cl)cc1)c1ccc(Br)cn1		15.8 µM (active)
CN(C)C(=O)CCc1ccc2c3c([nH]c2c1)[C@]1(C)[C@@H](C(=O)N2CCOCC2)C[C@H](CC(=O)NCCc2ccccn2)C(=O)N1CC3	14.2% (inactive)	
CN(c1ccccc1)S(=O)(=O)c1ccc(C(=O)N2CCN(c3ccccc3Cl)CC2)cc1		23.1 µM (active)
NC(=S)NN=Cc1ccc(OC(=O)COc2cc(Cl)c(Cl)cc2Cl)cn1		6.51 µM (active)
CC(=O)OCC(C)n1c(=O)c2ccccc2n1C(C)=O (configuration not stated)	-1.82% (inactive)	
O=C(O)c1cc2c(cc1NC(=O)c1c(F)cccc1Cl)OCCCO2	5.92% (inactive)	
N[C@@H](Cc1ccccc1)C(=O)N1CCOCC1	4.38% (inactive)	
